# According to publication PMC4336329 (PLoS ONE, 2015):
# Out of some 310,000 compounds screened, about 14,000 (4.5%) showed an effect of 50% or more. Effects have a minus sign here. Many of the other results were omitted from the sample, so strong results are more common in it than they were.
# Target: human ether-à-go-go-related gene (hERG) potassium channel (human, UniProt Q12809)
# Test: primary screen, population patch clamp on CHO cells stably expressing hERG; higher = less effect of the substance
# 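Also: peak tail current of the secondary pulse compared with the same well before compound.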
# Sequence of human ether-à-go-go-related gene (hERG) potassium channel (Q12809 whole entry, looked up): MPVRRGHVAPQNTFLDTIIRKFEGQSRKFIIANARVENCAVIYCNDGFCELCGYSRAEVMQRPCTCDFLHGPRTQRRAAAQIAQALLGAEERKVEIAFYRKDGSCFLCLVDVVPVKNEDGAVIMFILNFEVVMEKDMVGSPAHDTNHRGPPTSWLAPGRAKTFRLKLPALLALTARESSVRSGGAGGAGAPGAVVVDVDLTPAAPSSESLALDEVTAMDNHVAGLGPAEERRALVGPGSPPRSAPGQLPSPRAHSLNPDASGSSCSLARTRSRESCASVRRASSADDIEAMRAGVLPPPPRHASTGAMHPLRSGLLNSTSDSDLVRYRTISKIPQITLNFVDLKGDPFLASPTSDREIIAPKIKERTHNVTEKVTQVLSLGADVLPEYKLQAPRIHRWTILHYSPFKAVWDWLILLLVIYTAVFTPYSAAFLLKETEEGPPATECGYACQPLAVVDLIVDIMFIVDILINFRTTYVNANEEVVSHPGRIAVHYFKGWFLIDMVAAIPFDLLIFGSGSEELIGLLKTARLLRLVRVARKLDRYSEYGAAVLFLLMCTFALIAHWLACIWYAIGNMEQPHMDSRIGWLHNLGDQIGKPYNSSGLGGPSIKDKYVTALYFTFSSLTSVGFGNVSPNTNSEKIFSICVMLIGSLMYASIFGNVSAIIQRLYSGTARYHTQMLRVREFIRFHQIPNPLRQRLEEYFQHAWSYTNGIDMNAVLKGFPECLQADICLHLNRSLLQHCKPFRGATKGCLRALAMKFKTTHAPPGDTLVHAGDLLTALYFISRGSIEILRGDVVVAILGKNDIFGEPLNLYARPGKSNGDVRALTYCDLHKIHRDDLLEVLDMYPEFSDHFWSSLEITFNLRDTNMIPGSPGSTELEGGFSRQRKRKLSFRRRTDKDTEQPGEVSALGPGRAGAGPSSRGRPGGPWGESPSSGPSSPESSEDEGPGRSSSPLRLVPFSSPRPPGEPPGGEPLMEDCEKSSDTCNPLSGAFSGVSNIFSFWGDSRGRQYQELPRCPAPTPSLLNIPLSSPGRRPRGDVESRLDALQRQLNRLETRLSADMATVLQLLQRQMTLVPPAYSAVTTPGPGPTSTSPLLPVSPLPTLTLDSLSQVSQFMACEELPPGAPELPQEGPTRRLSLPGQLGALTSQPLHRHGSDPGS
row,Structure (SMILES),"hERG current change (%, negative = inhibition) at 10uM [%]"
1,O=C1CC(NS(=O)(=O)c2cccs2)CN1c1cccc(F)c1 (stereo not shown),-6.29
2,O=C(c1ccco1)N1CCN(C(=O)C2CCCN(S(=O)(=O)Cc3ccccc3)C2)CC1 (stereo not shown),-35.4
3,O=C(CCS(=O)(=O)c1ccc(Br)cc1)N1CCN(c2ccc(F)cc2)CC1,-66.3
4,CCn1c(SCc2ccc(C(=O)Nc3nccs3)cc2)nnc1-c1ccc(N)cc1,-22.2
5,OC(COc1ccc(Br)cc1)CN1CCN(c2ccccc2)CC1 (stereo not shown),-21.2
6,Cc1ccc(N(CC(=O)Nc2ccc(F)cc2)S(=O)(=O)N2CCCC2)cc1,-27.1
7,Cc1ccc(OC(C)C(=O)Nc2ccc3c(c2)n(C)c(=O)n3C)c(C)c1 (stereo not shown),11.7
8,Cl.O=S(=O)(NCC(c1ccco1)N1CCCCC1)c1cccc(C(F)(F)F)c1 (stereo not shown),-57.7
9,CC(NC(=O)Nc1ccc([N+](=O)[O-])cc1)C(c1cccs1)N1CCCC1 (stereo not shown),-60.1
10,COc1ccccc1C(=O)N/C(=C\c1cn(S(=O)(=O)N(C)C)c2ccccc12)C(=O)NCCCN1CCOCC1,-7.58
11,O=C(CN1CCN(C(=O)N2CCCCC2)CC1)Nc1ccc(F)cc1,-74.9
12,COc1ccc(C2=NC(=O)/C(=C\c3cc(OC)c(OC)c(OC)c3)O2)cc1,8.26
13,Cc1ccc(C)c2[nH]c(=O)c(CN(CC3CCCO3)C(=O)NC3CCCCC3)cc12 (stereo not shown),-2.81
14,CCc1ccc(S(=O)(=O)NCCc2cn3ccc(C)cc3n2)s1,-54.2
15,COc1ccc(-c2cc(C)no2)cc1S(=O)(=O)NCCCN1CCN(c2ccccc2)CC1,-68
16,CCN(CC)CCCn1c(=S)[nH]c2ccccc2c1=O,-25.7
17,O=C(c1cccc(F)c1)N1CCN(c2ccc([N+](=O)[O-])c(N3CCOCC3)c2)CC1,-25
18,O=C(C1CC1)N(CCN(Cc1ccccc1)C(=O)C1CC1)Cc1ccccc1,-28.9
19,O=C(COc1ccc(-c2nnco2)cc1)Nc1c(F)cccc1F,0.851
20,Cc1ccc(OCc2cc(C(=O)N3CC4C[C@@H]5CC3C[C@H](C4)C5)no2)cc1C,15.7
21,CC(=O)Nc1ccc(S(=O)(=O)N(C)c2ccccc2)cc1,0.318

row,Structure (SMILES),"hERG current change (%, negative = inhibition) at 10uM [%]"
1,Cc1cc(N2CCN(C)CC2)nc2ccc(NC(=O)c3cccnc3Cl)cc12,-2.54
2,COc1ccc(OC)c(NC(=O)Cn2c(CCC(=O)O)ccc2-c2ccccc2)c1,-5.33
3,CN(C)S(=O)(=O)Oc1ccccc1C(=O)Nc1ccc(F)cc1F,2.34
4,COc1ccc(CCC(C)NCc2cccc(Br)c2)cc1 (stereo not shown),-64.6
5,COCCCNC(=O)CCSc1ccc(Cl)cc1,-8.9
6,CN(CCC#N)C(=O)COC(=O)c1ccc(Cl)c(S(N)(=O)=O)c1,21.8
7,O=C(OCC(=O)N1CCN(C(=O)c2ccco2)CC1)c1ccccc1OCc1ccc(Cl)cc1,-35.3
8,COc1ccc(NC(=O)CS(=O)CC(=O)Nc2ccc(-n3cnnn3)c(C)c2)cc1 (stereo not shown),12.4
9,CCOc1ccc(-c2nc(C)c(C(C)=O)n2O)cc1,-0.685
10,Cc1ccc(OCC(=O)NC(C)c2ccc(Cl)c(Cl)c2)c([N+](=O)[O-])n1 (stereo not shown),-21.4
11,O=[N+]([O-])c1ccc(S(=O)(=O)N2CCC3(CC2)OCCN3S(=O)(=O)c2cccs2)cc1,-50.4
12,Cc1ccc(S(=O)(=O)N2CCN(CC(O)COc3ccccc3)CC2)cc1 (stereo not shown),-16.2
13,CCOC(=O)Nc1ccc2c(c1)N(C(=O)CN1CCN(C)CC1)c1ccccc1S2.Cl,-64.4
14,COc1ccc(OC)c(N)c1.Cl,20.5
15,COc1cccc(NC(=O)C2(S(=O)(=O)c3ccc(Cl)cc3)CC2)c1,-15.9
16,COc1cccc(-c2nc(CS(=O)(=O)CC(=O)Nc3cc(C)ccc3C)c(C)o2)c1,7.02
17,CC(=O)Nc1ccccc1C(=O)OCC(=O)c1ccccc1Cl,-12
18,CCN(C(=O)CN1CCN(c2cccc(C(F)(F)F)c2)CC1)c1c(N)n(Cc2ccccc2)c(=O)[nH]c1=O,-20.3
19,Cc1ccc(CNS(=O)(=O)c2cc3c(cc2C)NC(=O)CO3)cc1,-39.8
20,CCN(CC)CCNC(=O)c1cc(Nc2ccc(OC)c(OC)c2)nc2ccccc12,-23.8
21,O=C(NCC1(N2CCCCC2)CCCCC1)c1ccc(NS(=O)(=O)c2ccccc2)cc1,-44.1

row,Structure (SMILES),"hERG current change (%, negative = inhibition) at 10uM [%]"
1,COCCNCCCOc1ccc(Br)cc1Cl.O=C(O)C(=O)O,-31.8
2,CCSc1ccc2nnc(-c3cccc(F)c3)n2n1,-33.6
3,CCc1ccc(NC(=O)CSc2nnc(-c3cccs3)n2CC)cc1,-69.7
4,COc1cc(C)c(CNc2ccc(OC)c(OC)c2)cc1C,7.7
5,CC(c1ccccc1)C1C(C#N)=C(N)OC2=C1C(=O)CCC2 (stereo not shown),-6.39
6,Cc1ccc(C#N)c(SCc2ccccc2[N+](=O)[O-])n1,2.72
7,COc1ccc(-n2cc(CN3CCC(OC)CC3)c(-c3cccc(F)c3)n2)cc1,-13.5
8,C=C1CCN([C@@H](C)C(=O)NCc2ccc(OC)cc2)S(=O)(=O)c2ccccc21,-6.66
9,Cc1ccc(NS(=O)(=O)c2ccc3oc(=O)ccc3c2)cc1Cl,3.79
10,Cc1cccc(NC(=S)N2CCN(Cc3ccccc3)CC2)c1C,-13.2
11,COc1ccc(-c2onc(C)c2C)cc1S(=O)(=O)NCCc1ccco1,-41.8
12,O=C(c1ccoc1)N1CCCC(N2CCN(c3cccc(C(F)(F)F)c3)CC2)C1 (stereo not shown),-55.5
13,Cc1ccc(CCNC(=O)c2ccc3nc4ccccc4c(=O)n3c2)cc1,6.08
14,COc1ccc(CCN(C)C(=O)CNC(=O)Cc2cccc3ccccc23)cc1OC,-1.9
15,CCC(C(=O)Nc1cccc(C(F)(F)F)c1)c1ccccc1 (stereo not shown),3.89
16,CC(Nc1ccc(F)cc1)=[N+](C)CCNS(=O)(=O)c1ccc(Cl)cc1.[I-],-68.4
17,Cc1ccc(C(=O)N[C@H](C(=O)OCC(=O)NC2CCS(=O)(=O)C2)C(C)C)cc1 (stereo partly shown),11.6
18,COc1ccc2c(=O)c3c(=O)n(Cc4ccco4)c(-c4ccc(C)cc4)nc3oc2c1,-53.3
19,COc1ccc(N2CCN(C(=O)c3cc(C)on3)CC2)cc1,6.64
20,O=C(NNC(=O)c1ccc(-n2cncn2)c([N+](=O)[O-])c1)c1ccccc1,9.34
21,Cc1cccc(C)c1-n1c(C)cc(/C=N/NC(N)=S)c1C,15.6

row,Structure (SMILES),"hERG current change (%, negative = inhibition) at 10uM [%]"
1,COCn1c(-c2ccccc2)nc2ccccc21,-5.43
2,O=C(NCCc1ccc(Cl)cc1)c1ccc(CNc2c(N3CCOCC3)c(=O)c2=O)cc1,25.7
3,Cn1cncc1C#Cc1c(C=O)n(C)c2ccccc12,19.8
4,COP(=O)(NS(=O)(=O)c1ccccc1)OC,19.9
5,COc1cc(C(=O)NCc2nnc(SCC(=O)NCc3ccccc3)o2)cc(OC)c1OC,17.6
6,Cc1ccc(-c2ccc(=O)n(CC(=O)N3CCC4(CC3)OCCO4)n2)cc1,5.07
7,COc1cnn(-c2ccccc2)c(=O)c1SCc1ccc(Cl)c(Cl)c1,-21.1
8,CCCn1c(SCC(=O)Nc2nonc2C)nnc1-c1ccoc1C,-8.43
9,CCOC(=O)Cn1c(=O)n(Cc2ccco2)c(=O)c2ccc(C(=O)NCCc3ccccc3)cc21,-53.2
10,O=C(O)c1ccc(NS(=O)(=O)c2ccc(Cl)cc2)cc1,0.513
11,Cc1ccc(C(=O)Nc2cccc(C(=O)O)c2)cc1,14.4
12,O=C(NCC(=O)N1CCOCC1)c1ccc(Br)o1,17.4
13,O=[N+]([O-])c1ccc(S(=O)(=O)CC(CN2CCOCC2)N2CCOCC2)cc1 (stereo not shown),-1.68
14,O=C(NCCN1CCN(Cc2ccccc2Cl)CC1)Nc1ccccc1,-47.5
15,O=C(Nc1ccccc1C(=O)O)c1cc(S(=O)(=O)N2CCCCC2)cs1,10.1
16,COc1ccc(-c2n[nH]c3c2C(c2ccc(OC)c(OC)c2)N(c2ccccc2)C3=O)cc1 (stereo not shown),3.73
17,O=C(C1CCCN(S(=O)(=O)c2cnc[nH]2)C1)N1CCN(c2ccc(Cl)cc2)CC1 (stereo not shown),-35
18,CC(C)Cn1c(N)c(C(=O)COC(=O)c2cnc(Cl)c(Cl)c2)c(=O)n(C)c1=O,-71.1
19,CSCCC(NC(=O)c1ccco1)C(=O)N(C)CC(=O)Nc1c(Cl)cccc1Cl (stereo not shown),11.8
